Rows were chosen to be rich in hits. Some 0.9% of all compounds tested hit in one or more screens of this group.
CDC25B-CDK2 inh: primary biochemical HTRF screen for blockers of M-phase inducer phosphatase 2 binding to CDK2/cyclin A | P30305+P24941 | HTRF CDC25B-CDK2/CyclinA binding, anti-His/anti-Flag; stronger effect = higher value | z-score (test concentration not listed) | hit rate 0.72% among 94,000 | AID 1259370, 2018; in the data active = z-score above about 3.2
TAR Tat displ: TAR RNA-Tat peptide displacers, HIV-1, primary screen, biochemical, FRET, FAM/TAMRA-labeled Tat; z-score (concentration not given with the values); HIV-1 TAR RNA, Tat peptide displacement FRET; stronger effect = higher value; AID 1259389, 2018; hit rate 0.6% among 100,000; active = z-score of 3 or more in at least 2 runs
Hits are given with their value; n = inactive; x = no result shown; ! = a repeat was not active.

SMILES	CDC25B-CDK2 inh	TAR Tat displ
CC1(C(=O)NC2CCCCC2)Cn2c(ccc2-c2ccco2)C(=O)N1Cc1ccco1 (centres undefined)	x	n
CCOC(=O)C1=C(C(=O)OCC)SC(=C2C(=S)C(C)(C)Nc3ccc(C)cc32)S1	18.6	n
CN(C)S(=O)(=O)c1ccc(C(=O)Nc2sc3c(c2C(N)=O)CCCC3)cc1	n	n
c1ccc(-c2noc(-c3cccc4ccccc34)n2)nc1	12	n
Cc1ccc(CSc2nc3c(c(=O)[nH]2)C(c2ccc(O)c(O)c2)CC(=O)N3)cc1 (centres undefined)	n	12
CCc1ccc(C2CC(=O)N3CN(C4CCCCC4)CSC3=C2C#N)cc1 (centres undefined)	3.9	n
CC1CCCN(c2cc(NCC(=O)O)c3c4c(onc24)-c2ccccc2C3=O)C1 (centres undefined)	3.04	n
O=C(O)c1cccc(-c2nc3ccccc3[nH]2)c1	n	x
Brc1[nH]nc2ncnc(N3CCN(c4ncccn4)CC3)c12	n	n
CCOc1ccc(C2C3=C(CC(C)(C)CC3=O)NC3=C2C(=O)CC(C)(C)C3)cc1Br	n	x
Nc1nonc1C(=O)NCCNC(=O)c1cccc(Br)c1	n	n
CCN(CC)S(=O)(=O)c1cc(-c2ccc(=O)n(CC(=O)c3ccc(C)cc3)n2)ccc1C	n	n
N#CC1=C2SCN(C3CCCCC3)CN2C(=O)CC1c1ccccc1 (centres undefined)	n	n
CCOC(=O)N1CCc2c(sc3c2C(=O)NC(c2cccc(Br)c2)N3)C1 (centres undefined)	6.4	n
Cc1ccc(NS(=O)(=O)c2cc(-c3nc(C)no3)ccc2C)c(Cl)c1	x	n
O=S(=O)(c1ccc(Cl)cc1)c1nnn2c1nc(NCc1ccc3c(c1)OCO3)c1ccccc12	n	n
O=C(Nc1ccc2sc(NS(=O)(=O)c3ccccc3)nc2c1)NC1CCCCC1	x	n
CCNc1cc(N2CCN(C)CC2)c2noc3c2c1C(=O)c1ccccc1-3	n	n
Cc1cc(F)ccc1S(=O)(=O)Nc1ccc2oc(=O)sc2c1	n	n
Cc1ccc(S(=O)(=O)c2c(N)n(CCO)c3nc4ccccc4nc23)cc1	18.3	x
Cc1c(C(=O)O)sc2ncnc(Nc3cccc(Cl)c3)c12	x	20.6
O=C(CSc1ccsc1[N+](=O)[O-])NC1CCCC1	n	n
Cc1cc2c(cc1S(=O)(=O)N1CCc3ccccc3C1)OCC(=O)N2Cc1noc(C2CC2)n1	x	n
Cc1ccccc1OCc1n[nH]c(=S)n1C	n	x
CSc1nc2c(c(=O)[nH]c(=O)n2C)n1CC(O)COc1ccc(Cl)cc1 (centres undefined)	n	x
SMILES	CDC25B-CDK2 inh	TAR Tat displ
COc1ccc(NC(=O)CSc2ccsc2[N+](=O)[O-])cc1Cl	n	10
CN1CCc2c(sc(N)c2C#N)C1	x	n
Cn1c(=O)n(Cc2ccccc2F)c(=O)c2c1nc1n2CCN1Cc1ccco1	x	4.7
O=C(ON(Cc1c(F)cccc1Cl)Cc1c(F)cccc1Cl)c1ccc(Cl)cc1	n	x
Cc1cccc2c1SC1CCCCC1OC(=O)N2 (centres undefined)	n	x
Cc1nnc2c(NCc3ccccc3)nc3ccccc3n12	n	n
COc1ccc(C2CC(=O)N3CN(c4ccccc4OC)CSC3=C2C#N)cc1 (centres undefined)	4.3	n
COc1cccc(Nc2nc(N3CCOCC3)nc3c2cnn3C)c1	x	n
C(=C\c1nn2c(-c3ccncc3)nnc2s1)/c1ccco1	n	26
O=C1C=CC(=C(c2ccc(O)cc2)c2ccc(O)cc2)C=C1	x	n
O=C(CSc1nc2cc(Cl)ccc2s1)N1CCN(S(=O)(=O)c2ccccc2)C1	n	n
Cn1ccc2cc(S(=O)(=O)N3CCCC(C(=O)NC4CCCCC4)C3)ccc21 (centres undefined)	x	n
CC1CN(C(=O)Nc2ccc(F)cc2)c2cc(Cl)ccc2O1 (centres undefined)	n	n
O=S(=O)(Cc1cccc(C(F)(F)F)c1)N1CCOCC1	n	x
CSc1ccccc1NC(=S)Nc1ccc(Cl)cc1	n	x
Cc1cccc(C)c1NC(=O)Nc1cc2sccc2n1C	n	n
COC(=O)c1sccc1NC(=O)COCc1cc(-c2cccs2)on1	x	n
O=C(Oc1cc(O)cc2c1C[C@@H](OC(=O)c1cc(O)c(O)c(O)c1)[C@@H](c1cc(O)c(O)c(O)c1)O2)c1cc(O)c(O)c(O)c1	x	31
CCOC(=O)c1sc2ncnc(Oc3cccc(F)c3)c2c1C	x	n
COc1cccc(C2NC(=O)c3c(sc4c3CCN(C)C4)N2)c1OC (centres undefined)	n	n
N#CC1=C2N=C(N)c3ccccc3N2C2=C(C(=O)CCC2)C1c1cccc(Cl)c1 (centres undefined)	19	n
CCCCc1nn2c(=O)cc(CSCC(=O)Nc3cc(C)cc(C)c3)nc2s1	x	n
COc1ccc(NS(=O)(=O)c2ccc3c(c2)S(=O)(=O)N=CN3)cc1OC	x	n
Cc1nc2sc3c(NCCc4ccccc4)ncnc3c2c2c1COC(C)(C)C2	n	n
COc1cc2nc(Nc3ccc(F)cc3)nc(N)c2cc1OC	12.8	n
SMILES	CDC25B-CDK2 inh	TAR Tat displ
Cc1cccc(Nc2nc(-c3ccncc3)cs2)n1	n	n
Oc1ccccc1CN(Cc1ccccc1)Cc1ccccc1	n	n
Cc1ccc(C)n1-c1cc(C(=O)O)ccc1Cl	n	x
COC(=O)C1=C(OC(=O)CN2C(=O)CCC2=O)c2ccccc2S(=O)(=O)N1C	n	n
Cc1ccc(-n2ncc3c(Nc4ccc5c(c4)OCCO5)ncnc32)cc1	x	n
O=C1c2ccccc2-c2c1cccc2C(=O)N1CCOCC1	17	n
Cc1cccc(Nc2nc(-c3ccc(O)c(O)c3)cs2)n1	n	15.6
CC(C)OC(=O)c1ccc2[nH]c3c(c2c1)CCCC3	18	n
O=C(CSC1=Nc2ccccc2C2=NC(Cc3c[nH]c4ccccc34)C(=O)N12)NC1CCCCC1 (centres undefined)	x	n
CSc1ccc(CCNC(=O)CSc2ccsc2[N+](=O)[O-])cc1	n	n
N[C@H](C(=O)O)[C@H]1C[C@@H]1C(=O)O	7.72	x
c1ccc(-c2c3ssnc-3c3ccccc23)cc1	17	x
Cc1ccc(CSc2nc3c(c(=O)[nH]2)C(c2cc(C)ccc2C)CC(=O)N3)cc1 (centres undefined)	n	n
CC(=O)N1N=C(CSc2nnc(-c3ccccc3)n2-c2ccccc2)OC1c1ccc(C)o1 (centres undefined)	x	n
O=C(O)c1cccc(-c2cccs2)c1	n	x
Cc1ccc(NS(=O)(=O)c2c(C)nc3sc(C)c(C)n3c2=O)c(Cl)c1	x	n
Cc1c(Cl)cccc1Nc1ccccc1C(=O)O	x	n
O=c1c(O)c(-c2ccc(O)c(O)c2)oc2cc(O)cc(O)c12	n	27.8!
Cn1c(=O)n(Cc2ccccc2Cl)c(=O)c2c1nc1n2CCN1Cc1ccco1	n	x
Oc1ccccc1-c1nc(-c2cccs2)c(-c2cccs2)[nH]1	18.3	n
CCOC(=O)N1CCN(C(=O)c2cn(C3CCCC3)c(=O)c3c2c2ccccc2n3C)CC1	n	n
